Laboratory results taken from PubChem BioAssay AID1159580 (chemical genetic matrix, 2015).
In all, about 5,500 compounds went through this assay and about 2,000 (36%) were called active. Not shown: some 18% with an inconclusive outcome. The list shows a part of the results. Values without a mark were called inactive. No stated cut-off is given here; in the data, active means normalized growth mostly below about 0.91 (no sharp cut-off); inconclusive means no clear call, values can overlap the other calls; inactive means mostly above about 0.92.

Assay: chemical genetic growth profiling, strain panel (AID 1159580);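 further: tested at 20 µM; growth read once vehicle control cultures reached saturation at 30 °C; 1 = growth at the plate median or of vehicle wells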
Settings: S. cerevisiae deletion strains, growth OD
[1] = locus YAL013W, strain DEP1, stronger effect = lower value
[2] = locus YDR150W, strain NUM1, stronger effect = lower value
[3] = locus YGR078C, strain PAC10, stronger effect = lower value
[4] = locus YHR030C, strain SLT2, stronger effect = lower value
[5] = locus YMR307W, strain GAS1, stronger effect = lower value
[6] = locus YNL322C, strain KRE1, stronger effect = lower value
[7] = locus YPL055C, strain LGE1, stronger effect = lower value
[8] = locus YAL040C, strain CLN3, stronger effect = lower value
[9] = locus YCL061C, strain MRC1 (second series), stronger effect = lower value
[10] = locus YDR363W, strain ESC2, stronger effect = lower value
[11] = locus YER002W, strain NOP16, stronger effect = lower value
[12] = locus YNL128W, strain TEP1, stronger effect = lower value
[13] = locus YNL175C, strain NOP13, stronger effect = lower value
[14] = locus YNL197C, strain WHI3, stronger effect = lower value
[15] = locus YNL224C, strain SQS1, stronger effect = lower value
[16] = locus YOR083W, strain WHI5 (second series), stronger effect = lower value

## c1ccc(-c2ccc(-c3csc(-c4cccnc4)n3)cc2)cc1
[1]
  normalized growth: 1.01
Locus YBR229C, strain ROT2, stronger effect = lower value
  normalized growth: 1.02
Locus YCL061C, strain MRC1, stronger effect = lower value
  normalized growth: 0.951
Locus YDL101C, strain DUN1, stronger effect = lower value
  normalized growth: 0.972
[2]
  normalized growth: 1
Locus YEL061C, strain CIN8, stronger effect = lower value
  normalized growth: 1.01
[3]
  normalized growth: 0.997
[4]
  normalized growth: 1.04
Locus YHR087W, strain rtc3, stronger effect = lower value
  normalized growth: 1.01
Locus YJL187C, strain SWE1, stronger effect = lower value
  normalized growth: 0.979
Locus YJR043C, strain POL32, stronger effect = lower value
  normalized growth: 0.975
Locus YJR075W, strain HOC1, stronger effect = lower value
  normalized growth: 1.03
Locus YKL190W, strain CNB1, stronger effect = lower value
  normalized growth: 1.02
Locus YLR039C, strain RIC1, stronger effect = lower value
  normalized growth: 1.01
Locus YLR058C, strain SHM2 (second series), stronger effect = lower value
  normalized growth: 1.02
Locus YLR085C, strain ARP6, stronger effect = lower value
  normalized growth: 0.991
Locus YLR262C, strain YPT6, stronger effect = lower value
  normalized growth: 1.09
Locus YML094W, strain GIM5, stronger effect = lower value
  normalized growth: 1
Locus YMR219W, strain ESC1, stronger effect = lower value
  normalized growth: 1.02
Locus YMR263W, strain SAP30, stronger effect = lower value
  normalized growth: 0.992
[5]
  normalized growth: 0.896
Locus YNL153C, strain GIM3, stronger effect = lower value
  normalized growth: 0.956
Locus YNL298W, strain CLA4 (second series), stronger effect = lower value
  normalized growth: 1.04
[6]
  normalized growth: 1.03
Locus YNR030W, strain Alg12, stronger effect = lower value
  normalized growth: 1.01
Locus YOL006C, strain TOP1, stronger effect = lower value
  normalized growth: 1.08
[7]
  normalized growth: 0.944
Locus YPL241C, strain CIN2, stronger effect = lower value
  normalized growth: 0.979
Locus YPR135W, strain CTF4, stronger effect = lower value
  normalized growth: 1.08

## c1cncc(C2=NCCC2)c1
[4]
  normalized growth: 1.02
Locus YHR079C, strain IRE1, stronger effect = lower value
  normalized growth: 1.01
Locus YJL095W, strain BCK1, stronger effect = lower value
  normalized growth: 1.02
Locus YJR066W, strain TOR1, stronger effect = lower value
  normalized growth: 0.938
Locus YLR113W, strain HOG1, stronger effect = lower value
  normalized growth: 0.905
Locus YNL183C, strain NPR1, stronger effect = lower value
  normalized growth: 0.952
Locus YOR231W, strain MKK1, stronger effect = lower value
  normalized growth: 1.01
Locus YPL256C, strain CLN2, stronger effect = lower value
  normalized growth: 0.99

## CNc1ccc2oc(C[C@H]3O[C@@]4(CC[C@H]3C)O[C@H]([C@H](C)C(=O)c3ccc[nH]3)[C@H](C)C[C@H]4C)nc2c1C(=O)O
[1]
  normalized growth: 0.976
[8]
  normalized growth: 0.929
[9]
  normalized growth: 0.951
[10]
  normalized growth: 0.928
[11]
  normalized growth: 0.997
[12]
  normalized growth: 0.98
[13]
  normalized growth: 0.907 (active)
[14]
  normalized growth: 0.853 (active)
[15]
  normalized growth: 0.924
[16]
  normalized growth: 0.906

## CCCCCC(O)c1cccc(OCc2ccc3ccccc3n2)c1 (stereo not drawn)
[1]
  normalized growth: 0.958
[8]
  normalized growth: 0.958
[9]
  normalized growth: 0.984
[2]
  normalized growth: 1
[10]
  normalized growth: 0.976
[11]
  normalized growth: 1.01
[3]
  normalized growth: 0.982
Locus YGR229C, strain SMI1, stronger effect = lower value
  normalized growth: 0.942
[5]
  normalized growth: 0.996
[12]
  normalized growth: 1
[13]
  normalized growth: 0.995
[14]
  normalized growth: 0.995
[15]
  normalized growth: 0.99
[6]
  normalized growth: 0.972
[16]
  normalized growth: 0.873
[7]
  normalized growth: 0.973
